High-throughput results deposited in PubChem by The Scripps Research Institute Molecular Screening Center.
Rows were chosen to be rich in hits. Some 3.5% of all compounds tested hit in one or more screens of this group.
FBW7 act: human FBW7 E3 ligase activation, primary screen | Q969H0 | AlphaScreen FBW7–phospho-cyclin E peptide binding, activator screen | normalized activity (activation), % at 26.1 µM | 0.13% of 650,000 active; in the data active = normalized activity above about 1.9%;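 note: purified mutant Fbw7 with reduced substrate affinity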
Target sequence (Q969H0 whole entry, looked up): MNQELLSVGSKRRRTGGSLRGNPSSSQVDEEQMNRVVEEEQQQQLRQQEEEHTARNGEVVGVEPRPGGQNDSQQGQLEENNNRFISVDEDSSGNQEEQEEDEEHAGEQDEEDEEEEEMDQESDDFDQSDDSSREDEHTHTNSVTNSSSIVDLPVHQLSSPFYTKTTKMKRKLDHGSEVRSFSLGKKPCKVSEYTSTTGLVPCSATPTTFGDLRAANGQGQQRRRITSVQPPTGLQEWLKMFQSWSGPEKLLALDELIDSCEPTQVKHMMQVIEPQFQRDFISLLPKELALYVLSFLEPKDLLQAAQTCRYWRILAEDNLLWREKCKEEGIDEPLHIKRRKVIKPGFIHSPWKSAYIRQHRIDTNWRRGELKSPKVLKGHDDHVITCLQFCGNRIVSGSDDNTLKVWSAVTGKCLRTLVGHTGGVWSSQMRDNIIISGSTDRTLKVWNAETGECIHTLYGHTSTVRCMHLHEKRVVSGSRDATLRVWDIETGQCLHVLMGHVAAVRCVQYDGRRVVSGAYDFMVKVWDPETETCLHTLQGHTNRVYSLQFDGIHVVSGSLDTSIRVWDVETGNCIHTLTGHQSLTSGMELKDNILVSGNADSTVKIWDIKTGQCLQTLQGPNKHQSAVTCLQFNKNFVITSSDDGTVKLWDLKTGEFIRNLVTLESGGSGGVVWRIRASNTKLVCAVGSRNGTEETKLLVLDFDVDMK
GPR151 ag: activators of human GPR151; Q8TDV0; PathHunter beta-arrestin GPR151 cells, luminescence; activation, % at 11.2 µM; 1% of 650,000 active; in the data active = activation above about 4.9%;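 note: 0% = median of compound wells and 100% = cells with positive control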
MITF inh: blocks human microphthalmia-associated transcription factor; O75030; AlphaScreen MITF homodimerization, bead proximity signal; inhibition, % at 2.6 µM; 0.91% of 650,000 active; AID 1259374; in the data active = inhibition above about 50%;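 note: 0% = vehicle wells with protein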
TEAD-YAP block: TEAD-YAP interaction inhibition; AID 1259422; 1.4% of 640,000 active; inhibition, % at 9.12 µM; HEK-TIYL cells, TEAD-Gal4/YAP UAS-luciferase luminescence; in the data active = inhibition above about 32%;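 note: 0% = median of test compound wells and 100% = reference inhibitor wells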
* marks the source's active call; other numbers are inactive results; . = no result given.

SMILES | FBW7 act | GPR151 ag | MITF inh | TEAD-YAP block
O=C(NCCCN1CCOCC1)C(Cc1ccccc1)NS(=O)(=O)c1ccc(Cl)cc1 (configuration not stated) | 2.4* | -1 | -1 | 1
CCC(=O)NC(c1ccccc1Cl)c1cc(Cl)c2cccnc2c1O (configuration not stated) | 0 | 0 | 1 | 50*
Cc1ccc(/C(O)=C2\C(=O)C(=O)N(c3ccccn3)C2c2ccc(C(C)(C)C)cc2)cc1 (configuration not stated) | 0 | -1 | -9 | 44*
O=C(O)c1cc(N/N=C/c2cccnc2)ccc1Cl | 0 | -5 | -8 | -23
COc1ccc(S(=O)(=O)Oc2cccc3ccc(C)nc23)cc1OC | 1.9* | 4 | 10 | 9
Cc1cc(N2CCC(C(=O)NC34CC5CC(CC(C5)C3)C4)CC2)n2ncnc2n1 | 0 | -1 | -16 | -6
Nc1nc2cc3c(cc2cc1C(=O)Nc1ccccc1)OCO3 | 0 | 0 | 6 | 42*
O=C(O)C1Nc2c(F)cccc2C2C=CCC12 (configuration not stated) | 0 | -1 | 78* | 8
CNC(=O)c1ccccc1Nc1cc(NC(=O)Cc2ccc(N)cc2)ncc1C(F)(F)F | 1 | -1 | -17 | 79*
O=C(Nc1noc2ccccc12)c1c(F)cccc1F | 0 | -12 | -6 | 57*
COc1cc(/C=N/NC(=O)c2n[nH]c3c2CCCC3)ccc1O | 0 | -1 | 10 | 36*
c1ccc(-n2cnc3c(NCc4nc5ccccc5[nH]4)nc(Nc4ccc5ncccc5c4)nc32)cc1 | 23* | -3 | 1 | 16
CC(C)c1ccc(Nc2nnc(SCC(N)=O)s2)cc1 | 0 | 1 | 10 | -30
COc1cc2nc(NC(=O)C3=COCCO3)sc2cc1OC | 1 | -6 | 8 | -26
CC(C)c1ccc2oc(-c3ccc(Cl)c(NC(=O)c4ccc(F)cc4)c3)nc2c1 | 0 | 2 | 14 | 0
CC(=O)CC(=O)Nc1cc([N+](=O)[O-])ccc1C | 0 | 0 | 6 | -6
Cc1ccc(-c2nnn(CC(=O)c3ccc4c(c3)OCCO4)n2)cc1 | 0 | -1 | -11 | -4
CC(=O)c1cccc(-c2nc(NCCCN3CCCC3=O)c3ncn(Cc4ccc(C(F)(F)F)cc4)c3n2)c1 | 0 | 2 | -11 | -9
COc1ccccc1OCC(=O)Nc1cccc(C(=O)O)c1 | 0 | -7 | -9 | 36*
CCC(COC)NC(=O)CCc1nnc(CCCCc2ccccc2)o1 (configuration not stated) | 0 | 1 | 12 | -6
CCOC(=O)c1c(N)sc(C(=O)Nc2cccc(Cl)c2)c1C | 0 | -8 | 1 | 50*
O=[N+]([O-])c1ccccc1-c1cnn(-c2ccccc2)c1 | 0 | -1 | 9 | -52
CC(C)NC(=O)CSc1nc(-c2ccco2)cc(C(F)(F)F)n1 | 0 | 0 | -9 | 3
COC(=O)C1=C(C(=O)OC)[C@@H]2N(Cc3ccccc3)c3ccccc3[C@@]23C[C@@H](CO)N(C(=O)Nc2ccc(C(F)(F)F)cc2)C3=N1 | 0 | -1 | -1 | .
O=c1oc2ccc(Cl)cc2c(=O)n1-c1cccc(C(F)(F)F)c1 | 0 | 0 | -19 | 76*
SMILES | FBW7 act | GPR151 ag | MITF inh | TEAD-YAP block
COC(=O)c1sc2nc(-c3cccs3)cc(-c3ccc(F)cc3)c2c1N | 0 | -2 | -3 | -2
COC(=O)c1c(N)sc(C(=O)Nc2cccc(Cl)c2C)c1C | 0 | -4 | 4 | 69*
CCCCn1c(N2CCCCCC2)nc2c1c(=O)[nH]c(=O)n2C | 0 | -1 | 12 | -16
O=c1c2ccccc2ncn1-c1ccc([N+](=O)[O-])cc1[N+](=O)[O-] | 0 | -1 | 13 | 49*
Oc1cccc(/C=C/c2ccc3cccc(O)c3n2)c1 | 0 | -4 | 6 | 47*
CC(C)OCCCNC(=O)c1cc(-c2cccs2)nc2ccccc12 | 0 | 0 | -1 | 36*
COc1ccc(Br)cc1/C=N/Nc1nnc2c(n1)[nH]c1ccccc12 | 2.1* | 0 | 19 | -4
CCN(CC)C(=O)c1cn(CCC#N)nc1-c1cccc(Br)c1 | 0 | 0 | 9 | -1
Cc1cccc2sc(NC(=O)CCN3C(=S)NC(C)(C)CC3C)nc12 (configuration not stated) | 1 | 0 | 11 | -10
CCOC(=O)C(C)Oc1ccc2cc(-c3ccc(OC)c(OC)c3)c(=O)oc2c1 (configuration not stated) | 2.3* | -8 | -12 | 7
OCCNc1nccn2c(-c3ccccc3CO)cnc12 | 2.1* | 0 | 3 | -4
CCOC(=O)c1[nH]nc2c1C(=O)N(c1ccc(F)cc1)C2=O | 0 | -1 | 3 | 9
Cc1ccc(C(C)C)c(OCC(=O)N/N=C2\CCCC(=O)C2)c1 | 0 | 2 | 4 | 2
CN(C)c1ccc(-c2ccc(OC3CCN(c4ncccn4)CC3)cc2)cn1 | 0 | 0 | 7 | 48*
COc1cc(Nc2cc(N3CCCC3)c3noc4c3c2C(=O)c2ccccc2-4)cc(OC)c1OC | 0 | 1 | 2 | 0
Cc1ccc(C(=O)Nc2cc3ccccc3oc2=O)cc1 | 0 | -2 | 8 | 86*
COc1ccc(N2CCN(C(=O)CN(c3cccc(C)c3C)S(C)(=O)=O)CC2)cc1 | 0 | 0 | 7 | 7
COc1cc(NC(=O)c2sc3ncnc(N4CCN(c5ccccc5F)CC4)c3c2C)cc(OC)c1OC | 0 | 1 | 19 | 32*
COc1ccccc1N1C(=O)NC2CC1(C)Oc1ccc(Br)cc12 (configuration not stated) | 0 | 0 | 2 | 4
Cc1ccn2c(N)c(-c3ccccc3)nc2c1 | 0 | -1 | 16 | -8
COc1ccc(-n2ncnc2-c2cccc(-n3ncc4cc(Nc5ccccc5F)ccc43)c2)cc1 | 0 | 2 | 7 | 38*
Cc1cc(C(=O)NNC(=O)CCNS(=O)(=O)c2ccc(C)c(C)c2)c(C)o1 | 0 | -1 | -2 | 0
O=C1CCN(C(=O)c2ccc(-c3nc4ccccc4s3)s2)CC1 | 0 | -11 | 13 | 99*
O=c1oc2ccccc2cc1-c1cn(-c2ccccc2F)c(=S)[nH]1 | 0 | -1 | -4 | 68*
O=[N+]([O-])c1cccc(Cl)c1CSc1nnnn1-c1cccc2ccccc12 | 0 | 0 | 14 | 4
SMILES | FBW7 act | GPR151 ag | MITF inh | TEAD-YAP block
Cc1ccsc1/C=C/C(=O)NCC(=O)N1CCC(N(C)C2CCCCC2C)CC1 (configuration not stated) | 1 | -1 | 6 | 4
Oc1ccc(/C=C/c2nc3ccccc3s2)cc1 | 0 | -10 | 13 | 73*
O=C(NCc1ccco1)c1cc(-c2ccc(O)cc2)on1 | 0 | -1 | 8 | 5
COc1ccc2[nH]c3c(=O)n(/N=C/c4ccccc4)c(C)nc3c2c1 | 0 | 1 | -9 | 3
O=C1[C@@H]2CCCN2C(=O)[C@H]2CN(Cc3cnn(-c4ccccc4Cl)c3)CCN12 | 0 | 0 | 3 | -2
COc1cc(CN2CCCCCCC2)cc(OC)c1O | 0 | 0 | 22 | -3
COc1cc(Nc2nccn3c(-c4ccccc4)cnc23)cc(OC)c1OC | -1 | 0 | -14 | 59*
O=C1C=CC(=O)N1CCCCCCN1C(=O)C=CC1=O | 0 | -2 | 2 | 41*
